Data taken from the supplement of paper PMC10477191.
± gives the standard deviation of the averaged measurements.

These molecules were tested on Drosophila virilis antennal basiconic sensillum AB4 (assay: odor-evoked OSN spike response (post minus pre-stimulus); higher = stronger neuronal excitation). Conditions: odor dilution: 10^-4.
Description: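 Single sensillum recordings from antennal basiconic sensilla of D. virilis. A 500 ms pulse of odorant (10^-4 in mineral oil or DMSO) was delivered; the response is the change in spike frequency between the 1 s pre- and post-stimulus windows (spikes/s).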

SMILES | odor-evoked OSN spike response [spikes/s]
C[C@H]1CCC[C@@]2(C)CCCC[C@]12O [geosmin] | 102 ± 21
